From PubChem BioAssay (EPA / NIEHS)
Values joined by “and” are separate entries in the source; they are usually repeats but may differ in a detail not shown here. Equal values may be shown once. The source holds several records for some structures; these can differ, active in one and inactive in another. Active and inactive are the calls of the source. Rule for the calls: active = hit-call score of the fitted dose curve at least 0.9, where 1 is the maximum; inactive = score below 0.9.

What follows are molecules tested on CD40, CD40 (gene 958) (assay: BSK_LPS_CD40: BioMAP Diversity Plus: LPS Assay for CD40 Biomarker Activity (AID 2283076)). Details: primary human HUVEC with PBMC; actives raise or lower the signal.
Method: BSK_LPS is a cell-based, multiplexed-readout assay that uses umbilical vein endothelium and peripheral blood mononuclear cells, a human vascular primary cell co-culture, with measurements taken at 24 hours after chemical dosing in a 96-well plate.BSK_LPS_CD40 is an assay component measured in the BSK_LPS assay. It measures CD40 antibody related to regulation of gene expression using ELISA technology.Data from the assay component BSK_LPS_CD40 was analyzed into 1 assay endpoint. This assay endpoint, BSK_LPS_CD40, was analyzed with bidirectional fitting relative to DMSO as the negative control and baseline of activity. Using a type of binding reporter, gain or loss-of-signal activity can be used to understand changes in the signaling as they relate to the gene CD40. Furthermore, this assay endpoint can be referred to as a primary readout, because this assay has produced multiple assay endpoints where this one serves a signaling function. To generalize the intended target to other relatable targets, this assay endpoint is annotated to the cytokine intended target family, where the subfamily is inflammatory factor.
The levels of cell surface (or secreted, indicated by the prefix "s") biomarker endpoints were measured by ELISA. Overt cytotoxicity to cells in confluent adherent cultures (all systems other than the BT system) was assessed by measuring total protein levels using sulforhodamine B (SRB) staining in parallel cultures at the time of biomarker measurements, indicated as SRB endpoints. For proliferation assays for adherent cell types, individual cell types are cultured at sub-confluence and relative cell numbers quantified by SRB staining at time points optimized for each system (48 h: 3C and CASM3C systems; 72 h: BT and HDF3CGF systems; 96 h: SAg system). SRB was performed by staining cells with 0.1% SRB after fixation with 10% TCA and reading wells at 560 nm.Viability and proliferation of PBMC (T cells) was quantified by Alamar Blue reduction for the SAg and BT systems. For PBMC viability (referred to as PBMC Cytotoxicity within the assay endpoint names), cells were plated (75,000/well in a 96-well plate) and then chemical samples added for 1 h before addition of activators, SEB and TSST-1 (20 ng/mL final concentration each). Cells were incubated for 90 h. Then, Alamar Blue (20 uL/well) (Invitrogen, Cat DAL1100) was added for 6 h, and the plates were read with a fluorescence microplate reader at 546/580 nm (excitation/emission). For PBMC proliferation, cells were plated and activated as above but incubated for only 16 h prior to addition of Alamar Blue. Plates were read after 6 h.
For `O=C(O)C(F)(F)C(F)(F)C(F)(F)C(F)(F)C(F)(F)C(F)(F)C(F)(F)C(F)(F)C(F)(F)C(F)(F)C(F)(F)C(F)(F)F`, the outcome was “inactive”.
For `O=S(=O)(O)C(F)(F)C(F)(F)C(F)(F)C(F)(F)C(F)(F)C(F)(F)C(F)(F)F`, the outcome was “inactive”.
`O=C(O)C(F)(F)C(F)(F)C(F)(F)F` was tested, and the outcome was “inactive”.
`FC(F)(F)C(F)(F)C(F)(F)C(F)(F)C(F)(F)C(F)(F)C(F)(F)I` was tested, and the outcome was “inactive”.
In the case of `OCC(F)(F)C(F)(F)C(F)(F)C(F)(F)C(F)(F)C(F)F`, the outcome is reported as “inactive”.
With `Cc1ccc(S(=O)(=O)OCC(F)(F)C(F)(F)C(F)(F)C(F)(F)C(F)(F)C(F)F)cc1` the AC50 was 30 µM (active) and the outcome was “inactive”.
In the case of `C=CC(F)(F)C(F)(F)C(F)(F)C(F)(F)C(F)(F)C(F)(F)C(F)(F)C(F)(F)F`, the outcome is reported as “inactive”.
In the case of `OCCCC(F)(F)C(F)(F)C(F)(F)C(F)(F)C(F)(F)C(F)(F)C(F)(F)F`, the AC50 is reported as 45.6 µM (active) and 45.1 µM (active).
`FC(F)(F)C(F)(F)C(F)(F)CI` was tested, and the outcome was “inactive”.
With `O=C(O)C(F)(F)C(F)(F)C(F)(F)C(F)(F)C(F)(F)C(F)(F)C(F)(F)C(F)(F)Cl` the outcome was “inactive”.
For `FC(F)(F)C(F)(F)C(F)(F)C(F)(F)C(F)(F)C(F)(F)C(F)(F)Br`, the outcome was “inactive”.
For `N=C(N)C(F)(F)C(F)(F)C(F)(F)C(F)(F)C(F)(F)C(F)(F)C(F)(F)F`, the outcome was “inactive” and the AC50 was 41.5 µM (active).
For `FC(F)(F)C(F)(F)C(F)(F)C(F)(F)C(F)(F)C(F)(F)C(F)(F)C(F)(F)CCS`, the outcome was “inactive”.
With `O=C(Cl)C(F)(F)C(F)(F)C(F)(F)C(F)(F)C(F)(F)C(F)(F)C(F)(F)C(F)(F)F` the AC50 was 20.1 µM (active) and 48.8 µM (active) and the outcome was “inactive”.
`CCCCCCCCC(F)(F)C(F)(F)C(F)(F)C(F)(F)C(F)(F)C(F)(F)F` was tested, and the outcome was “inactive”.
With `CCO[Si](CCC(F)(F)C(F)(F)C(F)(F)C(F)(F)C(F)(F)C(F)(F)F)(OCC)OCC` the outcome was “inactive” and the AC50 was 1.4 µM (active).
`O=C(O)C=C(C(F)(F)F)C(F)(F)F` was tested, and the outcome was “inactive” and the AC50 was 19.6 µM (active).
With `OCC(F)(F)C(F)(F)C(F)(F)C(F)F` the outcome was “inactive”.
For `C=C(C)C(=O)OCCC(F)(F)C(F)(F)C(F)(F)C(F)(F)C(F)(C(F)(F)F)C(F)(F)F`, the outcome was “inactive”.
With `O=C(O)C(F)(F)C(F)(F)C(F)F` the outcome was “inactive”.
In the case of `FC(F)(F)C(F)(F)C(F)(F)C(F)(F)C(F)(F)C(F)(F)CCS`, the outcome is reported as “inactive”.
In the case of `Oc1ccc(Nc2ccccc2)cc1`, the AC50 is reported as 20 µM (active).
With `OCC(F)(F)C(F)(F)C(F)(F)C(F)(F)C(F)(F)C(F)(F)F` the outcome was “inactive”.
`CO[Si](OC)(c1ccccc1)c1ccccc1` was tested, and the outcome was “inactive”.
For `FC(F)(F)C(F)(F)C(F)(F)C(F)(F)C(F)(F)C(F)(F)CC1CO1` (stereo not given), the outcome was “inactive”.
In the case of `O=S(=O)(OCCOC(F)(F)F)C(F)(F)F`, the outcome is reported as “inactive”.
For `FC1CC(F)(F)C(F)(F)C1(F)F` (stereo not given), the outcome was “inactive”.
With `C=C(C)C(=O)OCC(F)(F)C(F)(F)C(F)(F)F` the outcome was “inactive”.
`C#C[C@]1(O)CC[C@H]2[C@@H]3CCc4cc(OC)ccc4[C@H]3CC[C@@]21C` was tested, and the AC50 was 20 µM (active).
For `FC(F)(F)C(F)(F)C(F)(F)N(C(F)(F)C(F)(F)C(F)(F)F)C(F)(F)C(F)(F)C(F)(F)F`, the outcome was “inactive”.
For `CCc1c(Br)c(Br)c(Br)c(Br)c1Br`, the outcome was “inactive”.
`O=C(O)C(F)(OC(F)(F)C(F)(OC(F)(F)C(F)(OC(F)(F)C(F)(F)C(F)(F)F)C(F)(F)F)C(F)(F)F)C(F)(F)F` (stereo not given) was tested, and the outcome was “inactive”.
For `CS(C)(=O)=O`, the outcome was “inactive”.
With `CCCCCCOC(=O)c1ccccc1O` the AC50 was 41.9 µM (active) and 24.5 µM (active).
For `CCCCOCCOCCOC(=O)CCCCC(=O)OCCOCCOCCCC`, the outcome was “inactive”.
